According to PubChem BioAssay (NCATS):
Inconclusive results are not listed. Calls of active or inactive are those of the source. The call rests on the fitted dose curve; in most records, active means well fitted inhibition curve with a large enough effect; inconclusive means small, poorly fitted or top-dose-only effect; inactive means flat fitted curve, though single readings scatter.

Tests used:
Assay in all cases: qHTS profiling for inhibitors of Plasmodium falciparum proliferation (AID 504749); further: nearly all actives have a fitted effect of over 60% in size
Settings in all cases: P. falciparum in erythrocytes, SYBR Green DNA, 72 h; series mostly up to 28.7 µM
CP291 = system: CP291
Method in brief: (§1)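 Three-day growth assay of blood-stage parasites in erythrocytes (0.3% parasitemia, 2.5% hematocrit) at 37 C, 5% CO2, quantified by SYBR Green DNA staining after overnight detergent lysis.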

CP297 = system: CP297
Method in brief: as §1

CP305 = system: CP305
Method in brief: as §1

CP315 = system: CP315
Method in brief: as §1

CP325 = system: CP325
Method in brief: as §1

CP329 = system: CP329
Method in brief: as §1

CP335 = system: CP335
Method in brief: as §1

DFO2036 = system: DFO2036
Method in brief: as §1

DIV14 = system: DIV14
Method in brief: as §1

DIV17 = system: DIV17
Method in brief: as §1

Measured: Potency
Potency means the concentration at half of the fitted maximal effect.

CCN(CC)CC(=O)Nc1c(C)cccc1C
inactive: CP291 | CP297 | CP305 | CP315 | CP325 | CP329 | CP335 | DFO2036 | DIV14 | DIV17

C[N+](C)(C)CCCCCCCCCC[N+](C)(C)C
active: CP291 3.38 µM | CP297 4.78 µM | CP305 4.26 µM | CP315 4.26 µM | CP325 3.38 µM | CP329 3.38 µM | CP335 1.9 µM | DFO2036 4.47 µM | DIV14 1.07 µM | DIV17 1.69 µM

CCCOc1ccccc1-c1nc2n[nH]nc2c(=O)[nH]1
inactive: CP291 | CP297 | CP305 | CP315 | CP325 | CP329 | DFO2036 | DIV14 | DIV17

CCO/C([O-])=N/c1c[n+](N2CCOCC2)no1
inactive: CP291 | CP297 | CP305 | CP315 | CP329 | CP335 | DFO2036 | DIV14 | DIV17

CC1=NS(=O)(=O)c2cc(Cl)ccc2N1
inactive: CP291 | CP297 | CP305 | CP315 | CP325 | CP329 | CP335 | DFO2036 | DIV14 | DIV17

CC(=O)Oc1cc(C(C)C)c(OCCN(C)C)cc1C
inactive: CP291 | CP297 | CP305 | CP315 | CP325 | CP329 | DFO2036 | DIV14 | DIV17

NS(=O)(=O)c1cc2c(cc1Cl)NC(C1CC3C=CC1C3)NS2(=O)=O (centres undefined)
inactive: CP291 | CP297 | CP305 | CP315 | CP325 | CP329 | CP335 | DFO2036 | DIV14 | DIV17

OCCN1CCN(CCCN2c3ccccc3C=Cc3ccccc32)CC1
active: CP291 12 µM | CP297 12 µM | CP305 10.7 µM | CP325 8.49 µM | CP335 6.75 µM | DFO2036 11.2 µM | DIV14 1.2 µM | DIV17 1.69 µM

CCCCNc1c(C(=O)OCC)c(C)nc2c1cnn2CC
inactive: CP291 | CP297 | CP305 | CP315 | CP325 | CP329 | DFO2036 | DIV14

CN(C)CCCN1c2ccccc2Sc2ccc(C(F)(F)F)cc21
inactive: CP291 | CP297 | CP305 | CP315 | CP325 | CP329
active: DIV14 6.75 µM | DIV17 5.36 µM

C[n+]1cc2c3c(ccc2c2ccc4cc5c(cc4c21)OCO5)OCO3
inactive: CP291 | CP297 | CP315 | CP329 | CP335 | DFO2036 | DIV17

CC(=O)OCC1=C(C(=O)O)N2C(=O)[C@@H](NC(=O)Cc3cccs3)[C@H]2SC1
inactive: CP291 | CP297 | CP305 | CP315 | CP325 | CP329 | CP335 | DFO2036 | DIV14 | DIV17

CN(C)C(=O)Oc1cccc([N+](C)(C)C)c1
inactive: CP291 | CP297 | CP305 | CP315 | CP325 | CP329 | CP335 | DFO2036 | DIV14 | DIV17

CN(C)CCOC(=O)COc1ccc(Cl)cc1
inactive: CP291 | CP297 | CP305 | CP315 | CP329 | CP335 | DFO2036

CCOC(=O)c1cnc2c(cnn2CC)c1NN=C(C)C
inactive: CP291 | CP305 | CP315 | CP325 | CP329 | CP335 | DFO2036

CC(=O)[C@]1(O)Cc2c(O)c3c(c(O)c2[C@@H](O[C@H]2C[C@H](N)[C@H](O)[C@H](C)O2)C1)C(=O)c1ccccc1C3=O
active: CP291 9.53 µM | CP305 8.49 µM | CP315 15.1 µM | CP329 10.7 µM | CP335 1.69 µM | DFO2036 3.55 µM | DIV14 4.78 µM | DIV17 4.78 µM

CCN(CC)CCOCCOC(=O)C1(c2ccccc2)CCCC1
inactive: CP315 | CP329
active: CP297 6.75 µM | CP305 13.5 µM | CP325 15.1 µM | CP335 9.53 µM | DFO2036 12.6 µM | DIV14 2.39 µM | DIV17 3.79 µM

CC(C)[N+](C)(CCOC(=O)C1c2ccccc2Oc2ccccc21)C(C)C
inactive: CP315

CN1C[C@H](C(=O)N[C@]2(C)O[C@@]3(O)[C@@H]4CCCN4C(=O)[C@H](Cc4ccccc4)N3C2=O)C[C@@H]2c3cccc4[nH]cc(c34)C[C@H]21
active: CP291 16.9 µM | CP297 4.26 µM | CP325 12 µM | CP335 8.49 µM | DIV14 0.675 µM | DIV17 0.426 µM

CC(C)(C)c1ccc(C(=O)CCCN2CCC(OC(c3ccccc3)c3ccccc3)CC2)cc1
active: CP305 10.7 µM | CP335 6.75 µM
inactive: CP315

CCOC(=O)C1=C(C)NC(C)=C(C(=O)OC)C1c1cccc([N+](=O)[O-])c1 (centres undefined)
inactive: CP315

CNCCC(Oc1ccccc1OC)c1ccccc1 (centres undefined)
inactive: CP297 | CP315
active: DIV14 4.78 µM | DIV17 8.49 µM
